Measurements from PubChem BioAssay (NCI).
This is part of a sample that, as a whole, favours compounds with a hit. Of some 83,000 tested, about 20% had one in any assay.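 Method: cells in 96-well plates; compound added at one concentration; 48 h incubation; percent growth measured; values under 10 scored active.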 Unmarked numbers belong to inactive results. Active and inactive are the calls of the source.

These compounds were tested on SK-MEL-28 melanoma (assay: NCI-60 one-dose screen, 48 h (100 = growth as untreated, 0 = no growth, -100 = all killed)). Conditions: 10 µM unless noted.
Procedure: Growth inhibition of the SK-MEL-28 human tumor cell line is measured as a screen for anti-cancer activity. Cells are grown in 96 well plates and exposed to the test compound for 48 hours. Compounds are tested at a single concentration, which is 10^-5 M for most compounds. The reported endpoint is percent growth (GI% or GIPRCNT), where numbers from 0 - 100% represent growth inhibition, and numbers from -100% - 0 represent cell death. For example, a value of 40 represents 60% growth inhibition. A value of 0 means no net growth occurred over the course of the experiment. A value of -40 indicates 40% of cells at the beginning of the experiment died by the end of the experiment. A value of -100 means all cells are dead at the end of the experiment.
NCI-60 Human Tumor Cell Lines Screen was performed using the standard one-dose NCI protocol, which is described in more detail at https://dtp.cancer.gov/discovery_development/nci-60/default.htm.
Compounds with GIPRCNT values below 10 were considered active. Activity score was based on GIPRCNT using the following formula: […]
Score is 0 for GIPRCNT values of 100 or above, 50 for GIPRCNT values of 0, and 100 for GIPRCNT values of -100.

SMILES	growth
Nc1nc(SCc2ccccc2)c2ncn(C3CCCC3)c2n1	141%
COc1cnc2c(c1)C(=O)c1c-2n(CCCN2CCNCC2)c(=O)c2cc([N+](=O)[O-])ccc12	-76.6% (active)
c1ccc(Sc2ncnc3ccccc23)cc1	85.5%
CSc1nc(NCCCNc2ccnc3cc(Cl)ccc23)cc(-c2ccccc2)n1	-52.2% (active)
CCN(CC)Cc1cc(Nc2c3ccc(Cl)cc3nc3c(C)cccc23)ccc1O	-65.5% (active)
Cc1ccc(-c2nc(/C=N/Nc3cc(C)nc4ccc(Cl)cc34)c(C)o2)cc1	-68.8% (active)
COc1ccc(C/C(C)=C(\c2ccc(Cl)cc2)c2ccc(OCCN3CCCCCC3)cc2)cc1	91%
CCN1CCN(Cc2ccc(NC(=O)Nc3nc4ccc(Oc5ccnc(C(=O)NC)c5)cc4s3)cc2C(F)(F)F)CC1	-85.2% (active)
CC/C=C\C[C@H](O)C/C=C1/C(=O)C=C[C@@H]1C/C=C\CCCC(=O)OC(C)C	-41.3% (active)
CCCN(CCC)CN(CCC)CCC	106%
Nc1cccc(-c2nc3sccn3c2-c2ccnc(NCCCNS(=O)(=O)c3ccc(C(F)(F)F)cc3)n2)c1	11.2%
CCCCCCCCCCCCCC(=O)C(C)N (stereo not given)	73.9%
C=C1CC2(OC1=O)C(=O)N(CCCCCCCCCCCCN1C(=O)C3(CC(=C)C(=O)O3)c3ccccc31)c1ccccc12 (stereo not given)	89.3%
O=C(CCCN1CCOCC1)Nc1ccc(Cn2nnc3c2C(=O)c2nnn(Cc4ccc(NC(=O)CCCN5CCOCC5)cc4)c2C3=O)cc1	37.3%
CC[C@H](Nc1nc(N)nc(C)c1C#N)c1nc2cccc(NCc3ccc(C(=O)NO)cc3)c2c(=O)n1-c1ccccc1	-0.295% (active)
COc1cc(C(=O)/C=C/c2c(C)n([O-])c3ccc(C)cc3[n+]2=O)cc(OC)c1OC	72.1%
COc1ccc(/C=C/C(=O)c2c(O)c(C)c(O)c3c2OC2=CC(O)=C(C(C)=O)C(=O)[C@]23C)cc1	-50.7% (active)
Cc1ccc(C2CC3c4ccccc4C2C2CCCCN32)cc1 (stereo not given)	96.4%
O=[N+]([O-])c1c(F)cccc1Nc1cccc(F)c1	118%
O=C1c2cccnc2C(=O)c2c1c(C(=O)OCCN1CCOCC1)c1ccccn21	-3.26% (active)

SMILES	growth
Cc1cc(N/N=C/c2nc(-c3ccc(Cl)cc3)oc2C)c2cc(Br)ccc2n1	17.5%
COc1ccc(-c2nn(-c3ccccc3)cc2/C=C/C(=O)OCc2cn(-c3ccc(F)c(Cl)c3)nn2)cc1	115%
O=C1c2c[n+](Cc3ccccc3)ccc2-c2nc3ccccc3c3ccnc1c23	-34.3% (active)
CCn1cc2c(cc1=O)-c1nc3ccccc3c3ccnc(c13)C2=O	72.4%
CCOC(=S)SCc1ccc(Cl)cc1	114%
COc1ccc(-c2cnoc2-c2cc(OC)c3c(c2)OCCO3)cc1	50.9%
Nc1nc2c(c3ncccc13)C(c1cccc(Br)c1)Cc1ncccc1-2 (stereo not given)	55.1%
CN1CCOCCOCCOc2ccccc2NC(=O)c2nc(cnc2N)-c2ccc(cc2)S1(=O)=O	58.6%
CN1C2CCC1/C(=C\c1ccc(Cl)cc1)C1=C2[C@@H](c2ccc(Cl)cc2)C(C#N)=C(N)O1 (stereo not given in full)	80%
CC(=O)OC1Oc2cc(C)c(C)cc2-c2oc(=O)c(-c3cc4ccc(N(C)C)cc4oc3=O)cc21 (stereo not given)	115%
COc1ccc2nc3cc(Cl)ccc3c(N3CCN(c4ccnc(N5CCN(C)CC5)n4)CC3)c2c1	28.7%
CCN(C(=O)CN1CCN(c2cc3c(cc2F)c(=O)c(C(=O)O)cn3CC)CC1)c1nc(-c2ccccc2)cs1	41.9%
CC(=O)C1=C(O)C=C2Oc3c(C(=O)/C=C/c4ccccc4)c(O)c(C)c(O)c3[C@]2(C)C1=O	43.1%
COc1ccc(/C=C2\N=C3SC=C(N)N3C2=O)cc1	43.7%
O=C(/C=C/c1cccc(Br)c1)c1ccccc1	100%
Cc1ccc2c(c1)C(=O)c1c-2c(OCCCN(C)C)nc2ccccc12	-54% (active)
CCC(C)[C@@H]1NC(=O)[C@@H]2CCCN2C(=O)[C@H](Cc2ccccc2)NC(=O)[C@@H]2CCCN2C(=O)[C@H](Cc2ccccc2)NC(=O)[C@@H]2CCCN2C(=O)[C@H](Cc2ccccc2)NC1=O (stereo not given in full)	95%
CCOC(=O)c1c2c(n3ccc(NC(=O)CCN(CC)CC)cc13)C(=O)c1ncccc1C2=O	88.8%
NS(=O)(=O)c1ccc(-n2ncc3c(=O)[nH]c(CN4CCN(c5cc6c(cc5F)c(=O)c(C(=O)O)cn6C5CC5)CC4)nc32)cc1	93.5%
Oc1cc(O)c2c(=S)cc(-c3ccc(Cl)cc3)oc2c1	40.5%
